This is an account of results in PubChem BioAssay (NCATS).

SMILES strings stand for the structures. Inconclusive results are not listed. The source made the active and inactive calls. The call rests on the fitted dose curve.

Atrial natriuretic peptide receptor 1 (Homo sapiens), sequence (P16066 whole entry, looked up, the tested form may be a part): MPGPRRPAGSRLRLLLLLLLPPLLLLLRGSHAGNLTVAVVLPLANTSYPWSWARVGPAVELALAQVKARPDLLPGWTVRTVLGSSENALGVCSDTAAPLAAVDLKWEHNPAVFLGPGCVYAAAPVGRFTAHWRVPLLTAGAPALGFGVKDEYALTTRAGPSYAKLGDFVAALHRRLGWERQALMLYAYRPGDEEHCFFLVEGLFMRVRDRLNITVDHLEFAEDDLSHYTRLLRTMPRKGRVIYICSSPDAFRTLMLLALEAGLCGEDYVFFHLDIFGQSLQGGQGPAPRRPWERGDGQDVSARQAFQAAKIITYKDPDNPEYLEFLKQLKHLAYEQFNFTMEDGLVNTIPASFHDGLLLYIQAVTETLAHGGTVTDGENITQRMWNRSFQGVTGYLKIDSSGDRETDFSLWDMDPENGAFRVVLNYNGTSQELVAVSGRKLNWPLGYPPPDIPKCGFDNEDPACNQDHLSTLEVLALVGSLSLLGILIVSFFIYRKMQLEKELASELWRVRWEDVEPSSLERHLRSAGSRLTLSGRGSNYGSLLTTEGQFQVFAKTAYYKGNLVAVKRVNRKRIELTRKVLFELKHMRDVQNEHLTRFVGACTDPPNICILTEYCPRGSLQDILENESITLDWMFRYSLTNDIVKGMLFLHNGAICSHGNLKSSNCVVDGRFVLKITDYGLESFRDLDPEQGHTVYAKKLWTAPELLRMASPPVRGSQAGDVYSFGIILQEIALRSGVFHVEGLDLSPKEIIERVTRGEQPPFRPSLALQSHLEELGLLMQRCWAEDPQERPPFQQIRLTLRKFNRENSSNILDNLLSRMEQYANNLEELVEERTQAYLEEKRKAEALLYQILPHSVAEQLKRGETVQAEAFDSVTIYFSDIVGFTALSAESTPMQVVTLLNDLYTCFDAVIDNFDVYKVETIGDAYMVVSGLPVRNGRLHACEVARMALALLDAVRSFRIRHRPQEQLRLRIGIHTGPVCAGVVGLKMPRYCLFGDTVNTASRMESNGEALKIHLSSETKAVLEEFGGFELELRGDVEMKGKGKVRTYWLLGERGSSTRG

The assay concerns the target Atrial natriuretic peptide receptor 1 (Homo sapiens) (UniProt P16066). Put plainly: Natriuretic polypeptide receptor (hNpr1) antagonism - Pilot screen (AID 1347049). The following applies: hNpr1 cells, antagonist mode cGMP read-out; series mostly up to 57.5 µM. The procedure:
In order to identify small molecular compounds that inhibit the hNpr1 receptor we developed a high-throughput assay to measure inhibition of the guanylate cyclase activity of the receptor. cGMP production was measured using a circular permutated Firefly luciferase (FLuc) enzyme functionally linked to the cGMP binding domain of human phosphodiesterase 5 (GloSensor technology pGS-40F, (Fan, F. et al. 2008). The cGMP-sensor was expressed in human embryonic kidney 293 (HEK-293) cells and FLuc activity was measured after stimulation with hNrp agonist peptide. hNrp agonists activates the receptor's associated guanylyl cyclase (GC) domain producing cGMP which then binds to the GloSensor resulting in FLuc activation, the enzymatic activity of which can be measured as bioluminescence with addition of luciferin substrate.
F. Fan, B. F. Binkowski, B. L. Butler, P. F. Stecha, M. K. Lewis, K. V. Wood, Novel genetically encoded biosensors using firefly luciferase. ACS Chem Biol 3, 346-351 (2008).
This assay was initially piloted by testing with a small diversity library of compounds with known pharmacological activity.
PROTOCOL TABLES (as described by Inglese J, Shamu CE and Guy RK. 2007)
SEQUENCE No. (e.g., 1, 2, 3, etc.); […] (e.g., Cells, Incubation, Reagent, etc.); VALUE and DESCRIPTION.
1. Cells. Seed 1500 HEK293 cGMP-sensor cells expressing hNpr1 per well in 4uL into Greiner 1536-well white/solid bottom high base, tissue culture-treated plates.
2. Incubation. Incubate plated cells at 37C in 5% CO2, 95% RH overnight.
3. Reagent. Add 1uL per well GloSensor reagent from Promega (2% final concentration) or CO2 independent media vehicle control to respective columns of Greiner 1536-well plates.
4. Incubation. Incubate plated cells at room temperature for 2 h, protect from light.
5. Compounds. Library compounds and A-71915 control added at 23 nL per well, transferred by Pin Tool.
6. Incubation. Incubate plated cells for 30 min. at room temperature, protect from light.
7. Detector. GloSensor baseline pre-read luminescence measured using CCD-based camera (Viewlux).
8. Compound. Add 1uL of hNppA peptide to 0.1 nM final concentration to stimulate hNpr1 or CO2 independent media as vehicle control.
9. Incubation. Incubate treated cells at room temperature for 20 min., protect from light.
10. Detector. GloSensor post-hNppA luminescence measured using CCD-based camera (Viewlux).
NOTES (numbers refer to Sequence numbers above)
1. HEK293 cells expressing hNpr1 and GIP/pGS-40F grown to 85-95% confluence (48-72 h) in T175 culture flasks (CO2 independent media supplemented with 10% FBS, 1% Pen/Strep antibiotics and 1 ug/mL puromycin). Trypsinize and harvest cells from T175 culture flasks and filter through 40 um cell strainer. Cells counted with Invitrogen Countess (30,000,000 - 50,000,000 cells/flask). Cells diluted to a final concentration of 375 cells/uL in CO2 independent media and a Millipore multidrop used to dispense 1500 cells per well (4uL/well) into 9 x 1536-well Greiner White/Solid bottom, high base tissue-culture treated (TC) plates and one Aurora 1536-well Black/Clear bottom, low base, TC plate (for visual inspection of cell health throughout the duration of the assay).
2. Cells incubated overnight at ambient temperature, 24 h. at 37C in 95% RH incubator protected from light, covered with metal lid with gas-exchange holes.
3. Prepare GloSensor Reagent (Promega): Reconstitute GloSensor luciferase substrate by adding 8.2mL Hepes buffer to 250mg substrate, mix well, protect from light and stored at -80C. Prepare a fresh 12% GloSensor solution in CO2 independent supplemented plating media (see above). Mix well and store at ambient temperature, protected from light. 1uL 12% GloSensor Luciferase Reagent added (2% final concentration) to respective columns of 9 x 1536-well Greiner plate with BioRaptr, 1uL CO2 independent plating media added to respective columns as vehicle control with BioRaptr.
4. […]
As to `NCCS`, the result was inactive.

Regarding `CCCCCN(C)CCC(O)(P(=O)(O)O)P(=O)(O)O`, the result was inactive.

Turning to `COc1cccc(-c2cc(=O)c3ccccc3o2)c1N`, the result was inactive.

Regarding `CC(C)OC(=O)C(C)(C)Oc1ccc(C(=O)c2ccc(Cl)cc2)cc1`, the result was inactive.

Consider `O=C(O)CCc1nc(-c2ccccc2)c(-c2ccccc2)o1`, for which the outcome was inactive.

For `CN(C)CCC(c1ccccc1)c1ccccn1` (stereo not drawn), the outcome was inactive.

As to `C[N+](C)(C)CCCCCC[N+](C)(C)C`, the outcome was inactive.

Consider `NC(N)=Nc1nc(CSCC/C(N)=N/S(N)(=O)=O)cs1`, for which the outcome was inactive.

Take `CCCNC(=O)NS(=O)(=O)c1ccc(Cl)cc1`: the outcome was inactive.

`CCN(CC)C(=O)c1ccc(O)c(OC)c1`: the outcome was inactive.

`Clc1ccc(C(c2ccc(Cl)cc2)n2cc[n+](CC(OCc3ccc(Cl)cc3Cl)c3ccc(Cl)cc3Cl)c2)cc1` (stereo not drawn): the result was inactive.

As to `Cc1cccc(C)c1OCC(C)N` (stereo not drawn), the outcome was inactive.

As to `CC(=O)c1ccc(S(=O)(=O)NC(=O)NC2CCCCC2)cc1`, the outcome was inactive.

Turning to `CC(C)NCC(O)COc1cccc2[nH]ccc12` (stereo not drawn), the result was inactive.

With `CC(=O)CCCCn1c(=O)c2c(ncn2C)n(C)c1=O`, the outcome was inactive.

In the case of `CCn1cc(C(=O)O)c(=O)c2ccc(C)nc21`, the outcome was inactive.

As for `O=C1NC(=O)C(c2ccccc2)(c2ccccc2)N1`, the outcome was inactive.

Turning to `CCCCC1C(=O)N(c2ccccc2)N(c2ccccc2)C1=O`, the result was inactive.

Take `CC(=O)N[C@@H](CS)C(=O)O`: the outcome was inactive.

As for `CCN1CCC[C@H]1CNC(=O)c1cc(S(N)(=O)=O)ccc1OC`, the result was inactive.

For `CC/C(=C(\c1ccccc1)c1ccc(OCCN(C)C)cc1)c1ccccc1`, the result was inactive.

In the case of `COC(=O)[C@@H]1[C@H]2C[C@H]3c4[nH]c5ccccc5c4CCN3C[C@@H]2CC[C@@H]1O`, the outcome was inactive.

On to `O=c1cc(-c2ccc(O)cc2)oc2cc(O)cc(O)c12`, for which the result was inactive.

Take `O=C1NCC2(CCN(CCc3ccccc3)CC2)O1`: the outcome was inactive.

With `COc1ccccc1N1CCN(CCCNc2cc(=O)n(C)c(=O)n2C)CC1`, the outcome was inactive.

For the compound `CC(=O)O[C@]1(C(C)=O)CC[C@H]2[C@@H]3C=C(Cl)C4=CC(=O)[C@@H]5C[C@@H]5[C@]4(C)[C@H]3CC[C@@]21C`, the outcome was inactive.

In the case of `Clc1ccc(Cn2c(CN3CCCC3)nc3ccccc32)cc1`, the result was inactive.

For the compound `O=C(NCCN1CCOCC1)c1ccc(Cl)cc1`, the outcome was inactive.

As for `O=c1c(-c2ccc(O)cc2)coc2cc(O)ccc12`, the outcome was inactive.

As to `CCN(CC)CCNC(=O)c1ccc(N)cc1`, the result was inactive.

Take `CC1(C)CCC2=C(O1)c1ccccc1C(=O)C2=O`: the outcome was inactive.

Take `CC1=C(/C=C/C(C)=C/C=C/C(C)=C/C(=O)Nc2ccc(O)cc2)C(C)(C)CCC1`: the result was inactive.

As for `CCN(CC)CCOC(=O)c1ccc(N)cc1`, the result was inactive.
